Laboratory results published in PubChem BioAssay (Tox21).
Results filed as inconclusive are left out. Unmarked numbers belong to inactive results. Activity calls are given as the source filed them. Calls follow the shape of the dose curve; as a rule, active = well fitted curve in the direction sought with a large enough effect in the repeat runs; inconclusive = weak or mixed curves; inactive = no such curve, though single readings can be large; an effect the other way counts as inactive or inconclusive.

Tested on: not listed separately
Test: qHTS assay to identify small molecule antagonists of the estrogen receptor alpha (ER-alpha) signaling pathway using the BG1 cell line - cell viability counter screen (AID 743081);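 also: compound given together with 17beta-estradiol as the ER stimulus; nearly all actives have a fitted effect of over 45% in size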
Details: BG1Luc4E2 viability, CellTiter-Fluor, 22 h; series mostly up to 70.3 µM; activity change, negative = cytotoxicity: at the top concentration
% is scaled to controls: 0 for no effect and ±100 for the full control effect.

Compared with `O=[N+]([O-])c1cc(Cl)c(Cl)cc1Cl`, `CC(C)(C)NCC(O)c1ccccc1Cl` (stereo not drawn) is higher in “activity change, negative = cytotoxicity” value: -8.21% for the first, 0.757% for the second.

First: O=C([O-])c1ccccn1.O=C([O-])c1ccccn1.O=C([O-])c1ccccn1.[Cr+3]
Second: COC(=O)C1(O)c2ccccc2-c2ccccc21
The “activity change, negative = cytotoxicity” value of the first is lower: -1.58% for the first, 10.2% for the second.

Going from `CCSCc1ccccc1OC(=O)NC` to `CN[C@@H](C)[C@H](O)c1ccccc1`, the “activity change, negative = cytotoxicity” value falls from 8.46% to -2.5%.

Going from `C=CCOC(=O)C(C)(C)OC(=O)c1cc(-n2c(=O)cc(C(F)(F)F)n(C)c2=O)ccc1Cl` to `COCc1cnc(C2=NC(C)(C(C)C)C(=O)N2)c(C(=O)O)c1` (stereo not drawn), the “activity change, negative = cytotoxicity” value rises from -10.1% to -6.76%.

Compared with `CC(O)CN1CCN(CC(=O)[O-])CCN(CC(=O)[O-])CCN(CC(=O)[O-])CC1.[Gd+3]` (stereo not drawn), `C=C(C)C(=O)OCCCCOC(=O)C(=C)C` is lower in “activity change, negative = cytotoxicity” value: -2.18% for the first, -7.83% for the second.

Going from `CCCC[N+]1(C)[C@@H]2CC(OC(=O)[C@H](CO)c3ccccc3)C[C@H]1[C@@H]1O[C@@H]12` (stereo partly drawn) to `CCCCC(CC)CO[N+](=O)[O-]` (stereo not drawn), the “activity change, negative = cytotoxicity” value falls from 15.8% to -0.256%.

Compared with `CN1CC[C@]23c4c5ccc(O)c4O[C@H]2[C@@H](O)CC[C@H]3[C@H]1C5`, `Cc1ccc2c(C)cccc2c1` is lower in “activity change, negative = cytotoxicity” value: 17.4% for the first, -0.348% for the second.

Compared with `CCCC(C)(COC(N)=O)COC(=O)NC(C)C` (stereo not drawn), `CCNC(=O)NC(=O)/C(C#N)=N/OC` is higher in “activity change, negative = cytotoxicity” value: -2.89% for the first, -1.89% for the second.

Compared with `C=CCOCC1CO1` (stereo not drawn), `C[N+](C)(C)CC1CO1` (stereo not drawn) is lower in “activity change, negative = cytotoxicity” value: 2.83% for the first, 0.694% for the second.

Compared with `COc1cc(CC(C)N)c(OC)cc1Br` (stereo not drawn), `CCCSP(=S)(OCC)Oc1ccc(SC)cc1` (stereo not drawn) is higher in “activity change, negative = cytotoxicity” value: -2.51% for the first, -2.01% for the second.

Compared with `OCCSSCCO`, `CCC[N+](CCC)(CCC)CCC` is higher in “activity change, negative = cytotoxicity” value: 2.79% for the first, 4.37% for the second.

Going from `CN(C1CCCCC1)C1CCCCC1` to `CCCC1CCCCN1` (stereo not drawn), the “activity change, negative = cytotoxicity” value falls from 0.0807% to -0.395%.

Compared with `CCCBr`, `CCC1(CC)C(=O)NC(=O)NC1=O` is higher in “activity change, negative = cytotoxicity” value: -1.93% for the first, 1.06% for the second.

Compared with `Clc1ccccc1`, `CCCC[N+](CCCC)(CCCC)CCCC` is higher in “activity change, negative = cytotoxicity” value: -1.95% for the first, 5.06% for the second.

With `CCCN(CCC)c1c([N+](=O)[O-])cc(C(C)C)cc1[N+](=O)[O-]` the Potency was “inactive”.
For `O=P(OCC(Br)CBr)(OCC(Br)CBr)OCC(Br)CBr` (stereo not drawn), the Potency was “inactive”.
In the case of `CC(C)c1ccc(OP(=O)(Oc2ccc(C(C)C)cc2)Oc2ccc(C(C)C)cc2)cc1`, the Potency is reported as “inactive”.

In the case of `Nc1c(Br)cc(Br)c2c1C(=O)c1ccccc1C2=O`, the “activity change, negative = cytotoxicity” value is reported as -14.5% [at 32.5 µM].

Going from `C=C(Cl)Cl` to `N#CC(C#N)=C(C#N)C#N`, the “activity change, negative = cytotoxicity” value falls from -2.37% [at 95 µM] to -21.1% [at 95 µM].

First: SCc1ccccc1
Second: CCOP(=S)(S)OCC
The “activity change, negative = cytotoxicity” value of the first is higher: 2.11% [at 95 µM] for the first, -8.5% [at 95 µM] for the second.

With `CCCCCBr` the “activity change, negative = cytotoxicity” value was 4.9% [at 95 µM].

Biological target: Aromatase (Homo sapiens) (UniProt P11511)
Test: qHTS assay to identify aromatase inhibitors (AID 743083); also: nearly all actives have a fitted effect of over 55% in size; also: potency is read from the fitted curve at half-maximal effect
Details: MCF-7 aro ERE, testosterone-driven ERE luciferase, 24 h; series mostly up to 70.3 µM; activity, negative = inhibition: at the top concentration

Aromatase (Homo sapiens), sequence (P11511 whole entry, looked up): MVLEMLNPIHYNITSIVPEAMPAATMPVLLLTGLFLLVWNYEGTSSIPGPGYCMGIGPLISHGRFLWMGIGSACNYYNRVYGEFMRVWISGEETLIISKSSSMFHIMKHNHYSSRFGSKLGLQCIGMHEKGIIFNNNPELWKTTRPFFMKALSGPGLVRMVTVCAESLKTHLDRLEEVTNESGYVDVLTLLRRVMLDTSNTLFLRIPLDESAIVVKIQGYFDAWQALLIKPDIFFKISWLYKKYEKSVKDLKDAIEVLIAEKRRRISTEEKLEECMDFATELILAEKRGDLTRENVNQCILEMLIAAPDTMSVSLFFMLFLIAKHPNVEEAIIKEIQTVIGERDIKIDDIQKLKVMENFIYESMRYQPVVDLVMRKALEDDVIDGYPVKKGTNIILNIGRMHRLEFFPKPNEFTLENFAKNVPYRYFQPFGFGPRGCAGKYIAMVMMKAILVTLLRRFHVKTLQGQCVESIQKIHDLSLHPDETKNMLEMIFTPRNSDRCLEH

First: O=[N+]([O-])c1cc(Cl)c(Cl)cc1Cl
Second: CC(C)(C)NCC(O)c1ccccc1Cl (stereo not drawn)
The “activity, negative = inhibition” value of the first is lower: -10.5% for the first, -5.16% for the second.

First: O=C([O-])c1ccccn1.O=C([O-])c1ccccn1.O=C([O-])c1ccccn1.[Cr+3]
Second: COC(=O)C1(O)c2ccccc2-c2ccccc21
The “activity, negative = inhibition” value of the first is higher: 7.66% for the first, -0.533% for the second.

First: CCSCc1ccccc1OC(=O)NC
Second: CN[C@@H](C)[C@H](O)c1ccccc1
The “activity, negative = inhibition” value of the first is higher: 3.84% for the first, -10.5% for the second.

First: C=CCOC(=O)C(C)(C)OC(=O)c1cc(-n2c(=O)cc(C(F)(F)F)n(C)c2=O)ccc1Cl
Second: COCc1cnc(C2=NC(C)(C(C)C)C(=O)N2)c(C(=O)O)c1 (stereo not drawn)
The “activity, negative = inhibition” value of the first is lower: -22.6% for the first, 22.9% for the second.

Compared with `CCCC[N+]1(C)[C@@H]2CC(OC(=O)[C@H](CO)c3ccccc3)C[C@H]1[C@@H]1O[C@@H]12` (stereo partly drawn), `CCCCC(CC)CO[N+](=O)[O-]` (stereo not drawn) is higher in “activity, negative = inhibition” value: -2.6% for the first, 13.1% for the second.

First: CN1CC[C@]23c4c5ccc(O)c4O[C@H]2[C@@H](O)CC[C@H]3[C@H]1C5
Second: Cc1ccc2c(C)cccc2c1
The “activity, negative = inhibition” value of the first is higher: -3.56% for the first, -13% for the second.

Going from `C=CCOCC1CO1` (stereo not drawn) to `C[N+](C)(C)CC1CO1` (stereo not drawn), the “activity, negative = inhibition” value rises from -3.09% to 7.07%.

Going from `COc1cc(CC(C)N)c(OC)cc1Br` (stereo not drawn) to `CCCSP(=S)(OCC)Oc1ccc(SC)cc1` (stereo not drawn), the “activity, negative = inhibition” value rises from -14.3% to 7.46%.

Going from `OCCSSCCO` to `CCC[N+](CCC)(CCC)CCC`, the “activity, negative = inhibition” value rises from -1.58% to 11.3%.

First: CN(C1CCCCC1)C1CCCCC1
Second: CCCC1CCCCN1 (stereo not drawn)
The “activity, negative = inhibition” value of the first is higher: 9.38% for the first, 2.17% for the second.

First: CCNC(=O)NC(=O)/C(C#N)=N/OC
Second: CCC1(CC)C(=O)NC(=O)NC1=O
The “activity, negative = inhibition” value of the first is higher: 24.2% for the first, -9.5% for the second.

First: CCCBr
Second: CCCC[N+](CCCC)(CCCC)CCCC
The “activity, negative = inhibition” value of the first is lower: -1.36% for the first, 9.95% for the second.

For `Clc1ccccc1`, the “activity, negative = inhibition” value was -3.79%.

In the case of `CC(O)CN1CCN(CC(=O)[O-])CCN(CC(=O)[O-])CCN(CC(=O)[O-])CC1.[Gd+3]` (stereo not drawn), the Potency is reported as “inactive”.
For `CCCN(CCC)c1c([N+](=O)[O-])cc(C(C)C)cc1[N+](=O)[O-]`, the Potency was “inactive”.
With `O=P(OCC(Br)CBr)(OCC(Br)CBr)OCC(Br)CBr` (stereo not drawn) the Potency was 61.9 µM (active).
For `CCCC(C)(COC(N)=O)COC(=O)NC(C)C` (stereo not drawn), the Potency was “inactive”.

In the case of `Nc1c(Br)cc(Br)c2c1C(=O)c1ccccc1C2=O`, the “activity, negative = inhibition” value is reported as 13.5% [at 32.5 µM].

Going from `C=C(Cl)Cl` to `N#CC(C#N)=C(C#N)C#N`, the “activity, negative = inhibition” value rises from -4.43% [at 95 µM] to 14.8% [at 95 µM].

Compared with `SCc1ccccc1`, `CC(C)c1ccc(OP(=O)(Oc2ccc(C(C)C)cc2)Oc2ccc(C(C)C)cc2)cc1` is lower in “activity, negative = inhibition” value: 20.2% [at 95 µM] for the first, -5.33% [at 95 µM] for the second.

Compared with `CCCCCBr`, `CCOP(=S)(S)OCC` is higher in “activity, negative = inhibition” value: 1.11% [at 95 µM] for the first, 9.72% [at 95 µM] for the second.
